INS-1E GSIS act – GLuc luminescence reporter in INS-1E cells, primary screen for activators of glucose-dependent secretion of insulin; INS-1E GLuc reporter insulin secretion, 2-3 h; activation, % at 16.6 µM; 370,000 tested, 0.61% active; AID 743287, 2014;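 active = lowest replicate activation of at least 40%, so every replicate reaches that level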
CFTR F508del cor – F508del CFTR correction, initial screen, CFBE line, single point. CFBE cells, YFP halide quenching; stimulated with forskolin plus potentiator P3; % fluorescence drop versus neutral controls. activity (quench increase), % at 7.58 µM. 350,000 tested, 0.36% active;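 active = mean added fluorescence quench of at least 8% versus neutral control, with both replicates also reaching 8%; inconclusive = only one of the mean or replicate conditions met; inactive = mean below 8% and not both replicates reaching 8%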;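 note: cells transiently co-express mutant CFTR-F508del with the halide-sensitive YFP; corrector assay measuring rescue of mutant channel to the surface after 24 h compound exposure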
Wnt act – Wnt/beta-catenin pathway activators, primary screen, cell-based, plate reader, single point; Wnt/beta-catenin reporter cell assay, activator; activation, % at 9.35 µM; 300,000 tested, 1.2% active; AID 743398, 2014; in the data active = activation above about 30%, passing the limit was not always enough; inconclusive = no clear call, values can overlap the other calls
Env fusion inh – inhibitors of HIV-1 Env-driven cell-cell fusion, primary screen, HeLa-JRFL effector, CEM21 target cells, luciferase; inhibition, % at 12.3 µM; 360,000 tested, 1.1% active;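 active = mean replicate inhibition score of at least 50 and every replicate individually at or above 50; inconclusive = only one of the two criteria met; inactive = mean below 50 and not all replicates reaching 50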
MITF TRPM1 HTS – activators of MITF-driven TRPM1 promoter reporter, primary screen, cell-based, SK-MEL-5, luciferase, single point. SK-MEL-5 TRPM1-promoter luciferase, 24 h; % of positive control, neutral wells = 0. activation, % at 12.5 µM. 300,000 tested, 0.75% active;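 active = mean activation of at least 80% with every replicate also reaching 80%; inconclusive = mean reaches 80% but some replicate falls short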
Numbers stand for hits; – = inactive; ? = inconclusive; · = no result given; [ ] = remark or other dose. A selection: hits, their analogues and other compounds. The true share with any hit is near 2.7%.

SMILES | INS-1E GSIS act | CFTR F508del cor | Wnt act | Env fusion inh | MITF TRPM1 HTS
C[C@@H]1CN([C@@H](C)CO)C(=O)Cc2cc(NC(=O)Nc3ccc(C(F)(F)F)cc3)ccc2O[C@H]1CN(C)Cc1ccccc1 | – | – | · | – | ·
CC(=O)Nc1ccccc1OCC(=O)NC(C)c1ccccc1 (stereo unspecified) | – | – | – | – | –
CC(C)CNC(=O)c1cc(-c2ccc3c(c2)OCO3)on1 | – | – | 35 | – | ·
O=C(Nc1ccc(F)cc1F)N1CCCN(c2ccc(C(F)(F)F)cn2)CC1 | – | – | – | – | ·
C[C@H]1CN([C@@H](C)CO)C(=O)c2cccc(NC(=O)Nc3ccc(C(F)(F)F)cc3)c2O[C@@H]1CN(C)C(=O)Nc1cccc2ccccc12 | – | – | · | – | ·
CO[C@H]1CN(C)C(=O)c2cc(NC(C)=O)ccc2OC[C@@H](C)N(Cc2cccnc2)C[C@@H]1C | – | – | · | – | ·
Cc1cccc(N2CCN(C(=O)c3cn(C)c(=O)c4c3c3ccccc3n4C)CC2)c1C | · | – | – | · | –
Cc1ccc(-c2cc(C(=O)Nc3cc(C)ccc3C)[nH]n2)c(O)c1 | – | · | – | – | –
Cc1cc(OCC(=O)NCC(c2cccs2)N2CCOCC2)ccc1C(C)C (stereo unspecified) | – | – | – | 59 | –
CC(=O)Nc1nc(CC(C)C)cc(-c2ccco2)c1C#N | 48 | · | · | – | –
COc1ccc(-c2cnc3c(NC=O)cc(-c4ccccc4)cn23)cc1OC | – | 13.2 | – | – | ·
CO[C@@H]1CN(C)C(=O)c2cc(NC(=O)Nc3cccc(F)c3)ccc2OC[C@@H](C)N(C(=O)Nc2c(C)noc2C)C[C@H]1C | – | – | · | – | ·
COc1ccccc1C(=O)Nc1nc(-c2ccc(S(=O)(=O)N3CCOCC3)cc2)cs1 | · | · | · | 96 | –
Cc1nc2ccccn2c1C(=O)N/N=C/c1ccc2c(c1)OCO2 | – | · | – | – | 88
C[C@@H]1CN([C@H](C)CO)C(=O)c2cc(C3=CCCC3)cnc2O[C@@H]1CN(C)Cc1ccc(C(=O)O)cc1 | – | – | · | – | ·
C[C@@H]1CN([C@H](C)CO)C(=O)Cc2cc(NC(=O)CCCN(C)C)ccc2O[C@H]1CN(C)Cc1ccc(-c2ccccc2)cc1 | 72 | – | · | · | ·
COc1cc(C#Cc2ccc3cc(CCO)oc(=O)c3c2)cc(OC)c1 | · | – | 38.4 | – | 143.9
C[C@@]12C(=O)Nc3ccc(F)cc3C(=O)N1[C@H]1c3cc(Br)ccc3OC[C@@H]1[C@@H]2c1ccccc1 | – | – | – | 57 | –
O=C(O)c1ccc(N/N=C/c2cc3ccccc3nc2Cl)cc1 | – | – | – | – | 88
C[C@H]1CN([C@@H](C)CO)C(=O)Cc2cc(NC(=O)Nc3ccc(C(F)(F)F)cc3)ccc2O[C@H]1CN(C)S(=O)(=O)c1ccccc1 | – | 11 | · | – | ·
CN(C)CCNc1ncnc2oc(-c3ccccc3)c(-c3ccccc3)c12 | 53.3 | – | – | – | –
NC(Cc1ccc(C(F)(F)F)cc1)c1csc(NC(=O)Nc2ccccc2Cl)n1 (stereo unspecified) | – | – | – | 58 | ·
CNC[C@H]1OCc2ccccc2-c2c(n(C)c3ccccc23)C(=O)N([C@@H](C)CO)C[C@@H]1C | – | · | · | · | ·
Cc1cccc(NC(=O)CSCC(=O)Nc2cc(C(F)(F)F)ccc2N2CCOCC2)c1 | – | – | – | 69 | ·
CCOC(=O)C1CCN(C(=O)c2cc(COc3ccc(OC)c4ccccc34)on2)CC1 | – | – | 40 | – | –
SMILES | INS-1E GSIS act | CFTR F508del cor | Wnt act | Env fusion inh | MITF TRPM1 HTS
C[C@H]1CN([C@@H](C)CO)C(=O)Cc2cc(N(C)C)ccc2O[C@@H]1CN(C)C | – | – | · | – | ·
COc1ccc(NC(=O)Nc2cnccn2)c(OC)c1 | – | – | – | 57 | –
COc1ccc(-c2cc(=O)c3c(C)cc(O)cc3o2)cc1 | – | – | 67 | – | –
CN(C)CC(=O)Nc1ccc2c(c1)[C@H]1C[C@@H](CC(=O)N3CCc4ccccc4C3)O[C@H](CO)[C@H]1O2 | – | – | · | – | ·
O=[N+]([O-])c1nn(-c2ccc3c(c2)OCCO3)n(O)c1=NCCCO | · | · | 41 | – | ·
Clc1ccc(OCCSc2ncccn2)cc1 | · | · | · | – | 99.5
O=C(O)c1ccc(-n2nnnc2SCc2cccc(Br)c2)cc1 | 63 | – | – | – | –
Cn1c2ccccc2c(=O)c2ccc(NCCc3cccs3)cc21 | – | – | ? | – | 95
O=C(Nc1ccc(NC(=O)C23CC4CC(CC(C4)C2)C3)cn1)c1ccco1 | · | · | · | – | 96
Cc1cccc(/C=N/NC(=O)c2cc(C)nc3ccccc23)n1 | – | – | – | – | –
COCc1nc(-c2ccc(-c3ccc(OC)cc3)nc2OC)no1 | · | – | – | – | –
COc1ccc(S(=O)(=O)N2CCCCN3[C@@H](CO)[C@H](c4ccc(C#CC(C)C)cc4)[C@@H]3C2)cc1 | – | – | · | · | ·
CCOC(=O)c1c(NC(=O)CSc2nnc(CNc3ccc(OC)cc3)n2C)sc(C)c1C | · | · | – | 27 | ·
COc1ccc(NC(=S)Nc2ccccn2)c(OC)c1 | · | · | 55 | – | ·
C[C@H](CO)N1C[C@H](C)[C@@H](CN(C)Cc2ccc(Cl)c(Cl)c2)OCc2ccccc2-c2ccccc2C1=O | – | – | · | · | ·
O=C(C[C@@H]1C[C@@H]2c3cc(NC(=O)C4CCOCC4)ccc3O[C@@H]2[C@H](CO)O1)NCCc1ccccc1 | – | – | · | 62.9[16.7 µM] | ·
CCS(=O)(=O)Nc1ccc(-c2cc(-c3ccccc3)c3cc(C)ccc3n2)cc1 | 110 | – | – | – | –
CC(C)NC(=O)N(C)C[C@H]1Oc2ccc(NC(=O)Nc3ccccc3)cc2C(=O)N([C@H](C)CO)C[C@@H]1C | – | – | 36 | – | –
CN(C)CCCN=c1cc(-c2ccccc2)oc2ccc(Cl)cc12 | – | – | – | – | 84
C/C=C/c1cnc2c(c1)C(=O)N([C@@H](C)CO)C[C@H](C)[C@@H](CN(C)C(=O)CCN1CCCCC1)O2 | – | – | · | – | ·
COc1ccc(NC(=O)c2ccc(Cl)c(S(=O)(=O)N3CCc4ccccc4C3)c2)cn1 | – | · | – | 91.7 | ·
O=C(Nc1cccnc1Cl)C1=NN(c2ccccc2)C(=O)CC1 | 48 | – | – | – | –
Nc1nonc1C(=O)NCCNCc1cc(Br)ccc1OCc1ccccc1F | · | · | · | 78.1 | ·
O=C(C[C@H]1CC[C@H]2[C@@H](COC[C@H](O)CN2Cc2ccc3c(c2)OCO3)O1)N1CCCCC1 | – | – | · | – | ·
Nc1ccc(S(=O)(=O)Nc2cnc3c(Cl)cccc3n2)cc1 | · | – | – | · | –
COc1ccccc1N=Nc1ccc(O)c2ncccc12 | – | – | – | – | –
Cc1cc(C(=O)Nc2ccc3c(c2)C(=O)N(C)[C@H]2CC[C@@H](CC(=O)NCC(F)(F)F)O[C@H]2CO3)no1 | – | – | · | – | ·
C[C@H]1CN([C@@H](C)CO)C(=O)Cc2cc(NC(=O)Cc3ccccc3)ccc2O[C@H]1CN(C)C(=O)Nc1ccc(F)cc1 | – | – | · | · | ·

Bioassay records from PubChem BioAssay.
